Only a selection was taken, and hits are over-represented in it overall.
nsP2pro inh = inhibitors of chikungunya virus nsP2 protease | Q8JUX6 | FRET peptide cleavage, nsP2pro, fluorescence 1 h | Potency, µM (titrated, usually from 24.9 µM), usual class: inhibitors | AID 1964107 | actives 1.1% (n = 31,000); also: nearly all actives have a fitted effect of over 60% in size
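Purified recombinant nsP2pro (150 nM final) in 10 mM Tris-HCl pH 8.0 with 0.01% Tween 20 was preincubated 15 min at room temperature with compound (7 concentrations, up to 25 uM). FRET peptide 2 substrate (2.5 uM final) was then added; fluorescence was read after 1 h.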
CHIKV nsP2 cell = inhibits CHIKV nsP2 protease in cells. actives 10% (n = 450). Potency, µM (titrated, usually from 51.1 µM), actives largely listed as inhibitors. shares compounds with nsP2pro inh. cell-based CHIKV nsP2 protease reporter assay; also: nearly all actives have a fitted effect of over 70% in size
Target sequence (Q8JUX6 220-798 limits assumed): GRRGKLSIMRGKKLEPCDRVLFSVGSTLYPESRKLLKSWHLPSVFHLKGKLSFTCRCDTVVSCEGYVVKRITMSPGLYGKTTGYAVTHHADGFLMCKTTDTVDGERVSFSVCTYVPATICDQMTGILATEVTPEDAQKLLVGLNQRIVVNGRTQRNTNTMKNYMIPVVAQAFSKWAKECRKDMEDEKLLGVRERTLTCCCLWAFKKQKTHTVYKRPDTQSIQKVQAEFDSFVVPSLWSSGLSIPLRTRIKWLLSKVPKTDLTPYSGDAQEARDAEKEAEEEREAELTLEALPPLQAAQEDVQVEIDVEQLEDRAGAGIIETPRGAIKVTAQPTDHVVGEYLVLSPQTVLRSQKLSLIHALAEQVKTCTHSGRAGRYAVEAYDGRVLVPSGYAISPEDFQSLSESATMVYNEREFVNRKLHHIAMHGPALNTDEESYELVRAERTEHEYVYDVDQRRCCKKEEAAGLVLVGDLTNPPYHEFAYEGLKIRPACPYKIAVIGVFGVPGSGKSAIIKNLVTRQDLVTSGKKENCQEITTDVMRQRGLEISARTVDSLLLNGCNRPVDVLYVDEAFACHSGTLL
NSP2 full ctr = selectivity test for CHIKV nsP2 protease inhibitors: full-length NSP2; Full-length CHIKV NSP2 protease enzymatic counterscreen; actives 39% (n = 410); Potency, µM (highest dose often 50.7 µM), usual class: inhibitors; shares compounds with nsP2pro inh; also: nearly all actives have a fitted effect of over 65% in size
Furin counterscr = inhibits human furin in a CHIKV nsP2 protease selectivity counterscreen; shares compounds with nsP2pro inh; actives 6% (n = 410); Recombinant human furin enzymatic counterscreen, fluorogenic substrate; AID 1964102; Potency, µM (highest dose often 50.6 µM), usual class: inhibitors
NS23 peptide cs = blocks CHIKV nsP2 protease cleavage of endogenous NS2/3 peptide; AID 1964103; Potency, µM (series often up to 51 µM), usual class: inhibitors; Purified CHIKV nsP2 protease, endogenous NS2/3 peptide cleavage; shares compounds with nsP2pro inh; actives 34% (n = 410); also: nearly all actives have a fitted effect of over 55% in size
Papain cs = inhibits papain in a CHIKV nsP2 protease selectivity counterscreen. shares compounds with nsP2pro inh. purified papain protease activity, enzymatic inhibition. Potency, µM (top dose mostly 51 µM), usual class: inhibitors. actives 5% (n = 410)
nsP2pro confirm = confirmation of CHIKV nsP2 protease inhibitors; shares compounds with nsP2pro inh; CHIKV nsP2 protease enzymatic activity, qHTS; Potency, µM (series often up to 25.5 µM), actives largely listed as inhibitors; actives 43% (n = 410); AID 1964105; also: nearly all actives have a fitted effect of over 75% in size
HCV NS3 4A cs = HCV NS3/4A protease inhibition, counterscreen. actives 20% (n = 410). HCV NS3/4A protease biochemical counterscreen. AID 1964106. Potency, µM (highest dose often 50.9 µM), hits mostly inhibitors. shares compounds with nsP2pro inh; also: nearly all actives have a fitted effect of over 55% in size
Hits are given with their value. Calls follow the shape of the full dose curve.

Cc1cnc(-c2ccccc2C(C)C)nc1NCC1CCN(C2COC2)CC1 was read as nsP2pro inh inactive.
COc1ccc(C(=O)N2CCOC3(CCN(C(=O)CCN)CC3)C2)cc1 was read as nsP2pro inh inactive.
COc1ccc(C(=O)n2nc(-c3ccc(Cl)cc3)nc2NCc2ccco2)cc1 was read as nsP2pro inh inactive.
`Cc1cc(C)nc(NC(=S)N2CCN(c3cc(Cl)cc(C(F)(F)F)c3)CC2)c1` gave nsP2pro inh inactive.
COC(=O)[C@H](O)[C@H]1C(C)(C)[C@H](OC(C)=O)[C@@]2(O)C(=O)[C@]1(C)C1CC[C@]3(C)C(CC(=O)O[C@H]3c3ccoc3)[C@]13O[C@@H]32 (stereo partly specified) was read as nsP2pro inh inconclusive, CHIKV nsP2 cell inactive, NSP2 full ctr inconclusive, Furin counterscr inactive, NS23 peptide cs inactive, Papain cs inactive, nsP2pro confirm inactive and HCV NS3 4A cs inconclusive.
For C/C=C(\C)C(=O)OC1C2(O)CC3=C4CC(=O)OC(c5ccoc5)C4(C)CCC3C(C)(C2=O)C(C(OC(C)=O)C(=O)OC)C1(C)C (stereo unspecified) the results were nsP2pro inh inactive.
`COc1ccc(NC(=O)c2c(NCc3sccc3C)sc3c2CCCC3)c(OC)c1` gave nsP2pro inh inactive.
Screening Cc1cccc(NC(=O)N[C@@H]2N=C(c3ccccc3)c3ccccc3N(C)C2=O)c1 returned nsP2pro inh inconclusive, CHIKV nsP2 cell inactive, NSP2 full ctr inconclusive, Furin counterscr inactive, NS23 peptide cs inconclusive, Papain cs inactive, nsP2pro confirm inconclusive and HCV NS3 4A cs inactive.
For Cc1ccc(NC(=O)Nc2ccc3c(c2)N(C)C(=O)c2ccccc2S3)c(C)c1 the results were nsP2pro inh inactive.
COc1cccc(C(=O)N(C)Cc2ccccc2C(F)(F)F)c1 was read as nsP2pro inh inactive.
`N#Cc1ccc(-c2ccc(CNc3ccc(N4CCN5CCCCC5C4)cc3)o2)cc1` (stereo unspecified) gave nsP2pro inh inactive.
Screening CC(=O)O[C@@](C)(C(=O)/C=C/C(C)(C)O)[C@H]1[C@H](O)C[C@@]2(C)[C@@H]3CC=C4[C@@H](C=C(O)C(=O)C4(C)C)[C@]3(C)C(=O)C[C@]12C returned nsP2pro inh inactive.
Cc1ccc(-c2cc(C(=O)Nc3ccccc3C)c3ccccc3n2)cc1C was read as nsP2pro inh inactive.
For Cc1ccc(CNC(=O)c2nc(SCc3ccccc3F)ncc2Cl)cc1 the results were nsP2pro inh 11µM, CHIKV nsP2 cell inactive, NSP2 full ctr inactive, Furin counterscr inactive, NS23 peptide cs inactive, Papain cs inactive, nsP2pro confirm inactive and HCV NS3 4A cs inactive.
`Oc1cccc(O)c1O` gave nsP2pro inh 8.8µM, CHIKV nsP2 cell inactive, NSP2 full ctr 15µM, Furin counterscr inactive, NS23 peptide cs 8.2µM, Papain cs inactive, nsP2pro confirm 1.8µM and HCV NS3 4A cs 3.3µM.
Screening CC1CCc2c(cc(Br)c(F)c2Br)N1C=O (stereo unspecified) returned nsP2pro inh inconclusive, CHIKV nsP2 cell inactive, NSP2 full ctr inconclusive, Furin counterscr inactive, NS23 peptide cs inconclusive, Papain cs inactive, nsP2pro confirm inconclusive and HCV NS3 4A cs inconclusive.
For Cc1noc(C)c1S(=O)(=O)N1CC(c2noc(C3CCCN3C)n2)C1 (stereo unspecified) the results were nsP2pro inh inactive.
For COC(=O)[C@H](O)[C@H]1C(C)(C)[C@H](OC(=O)C(C)C)[C@@]2(O)C(=O)[C@]1(C)C1CC[C@]3(C)C(CC(=O)O[C@H]3c3ccoc3)[C@]13O[C@@H]32 (stereo partly specified) the results were nsP2pro inh inconclusive, CHIKV nsP2 cell inactive, NSP2 full ctr inconclusive, Furin counterscr inactive, NS23 peptide cs inactive, Papain cs inactive, nsP2pro confirm inconclusive and HCV NS3 4A cs inactive.
N[C@@H](C=O)[C@@H](O)[C@@H](O)[C@H](O)CO was read as nsP2pro inh inactive.
For O=C(NCC1CC1)c1nc2c(o1)CCN(CCCc1ccccc1)CC2 the results were nsP2pro inh 10µM.
Cc1ncc(COP(=O)(O)O)c(C=O)c1O was read as nsP2pro inh inconclusive, CHIKV nsP2 cell inactive, NSP2 full ctr inactive, Furin counterscr inactive, NS23 peptide cs inactive, Papain cs inactive, nsP2pro confirm inactive and HCV NS3 4A cs inactive.
COc1ccc(-c2ncc(CN3CCCC4(C3)CN(C)C(=O)O4)cn2)cc1 (stereo unspecified) was read as nsP2pro inh inactive.
CCc1nc2c(NS(=O)(=O)c3cccnc3)cccn2n1 was read as nsP2pro inh inactive.
Cc1cc(C)nc(NC(=S)N2CCN(c3cc(Cl)cc(Cl)n3)CC2)c1 was read as nsP2pro inh inactive.
CC(=O)NC(C)c1cnc(-c2cnc(Oc3ccc(OC(C)C)cc3)s2)s1 (stereo unspecified) was read as nsP2pro inh inactive.
Screening Cc1ccc(C)c(NC(=O)Cn2c(=O)ccc3cc(S(=O)(=O)N4CCCC4)ccc32)c1 returned nsP2pro inh inactive.
NCc1ccc(Oc2ccccc2)cc1 was read as nsP2pro inh inactive.
`Cc1cc(S(=O)(=O)Nc2cnccc2C(=O)Nc2nc(-c3ccccc3)cs2)c(C)o1` gave nsP2pro inh inactive.
For CCCCCCCCCCCCCCCC(=O)O the results were nsP2pro inh inactive.
Screening CCOc1cccc(CN2CC(C(=O)NCc3ccncc3)C3(CCOCC3)C2)c1 (stereo unspecified) returned nsP2pro inh inactive.
`O=S(=O)(Nc1nccs1)c1ccc(Nc2nc(-c3ccc(F)cc3)cs2)cc1` gave nsP2pro inh inactive.

From PubChem
